The results in this text go back to PubChem BioAssay (EPA / NIEHS).

The source made the active and inactive calls. How the source made its calls: active means hit-call score of the fitted dose curve at least 0.9, where 1 is the maximum; inactive means score below 0.9.

Conditions in all cases: mRNA level, 48 h; actives raise or lower the signal
Read-out in experiment [1]: DNA damage-inducible transcript 3 (DDIT3), DDIT3 (gene 1649)
The experiment is described as follows: LTEA_HepaRG_DDIT3: Life Technologies and Expression Analysis (LTEA) Assay for DNA damage-inducible transcript 3 (DDIT3) using HepaRG (AID 2283488). The essentials: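 qRT-PCR readout (Fluidigm TaqMan), housekeeping-normalized to ACTB, GAPDH, POLR2A. HepaRG cells, 48 h exposure, 8-point half-log series from 100 uM in 0.5% DMSO, duplicates. Gain or loss of signal fitted against DMSO baseline.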

Read-out in experiment [2]: Pro-epidermal growth factor (Homo sapiens) (UniProt P01133)
The experiment is described as follows: LTEA_HepaRG_EGF: Life Technologies and Expression Analysis (LTEA) Assay for Epidermal growth factor (EGF) using HepaRG (AID 2283489). The essentials:
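HepaRG cells (~100,000/well, 48 h pre-culture) exposed in duplicate for 48 h in serum-free induction medium to 8 half-log concentrations up to 100 uM in 0.5% DMSO. EGF mRNA by qRT-PCR, normalized to ACTB/GAPDH/POLR2A; bidirectional fit versus DMSO.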

Read-out in experiment [3]: Early growth response protein 1 (EGR1) transcription factor, EGR1 (gene 1958)
The experiment is described as follows: LTEA_HepaRG_EGR1: Life Technologies and Expression Analysis (LTEA) Assay for Early growth response protein 1 (EGR1) transcription factor using HepaRG (AID 2283490). The gist of the method:
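EGR1 transcript levels quantified by qRT-PCR (Fluidigm arrays) against three housekeeping genes after 48 h chemical exposure of HepaRG cells. Eight-point half-log series topping at 100 uM, 0.5% DMSO vehicle, analyzed for gain or loss.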

Read-out in experiment [4]: Ezrin (EZR), EZR (gene 7430)
The experiment is described as follows: LTEA_HepaRG_EZR: Life Technologies and Expression Analysis (LTEA) Assay for Ezrin (EZR) using HepaRG (AID 2283491). The essentials:
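Gain or loss of EZR mRNA is scored relative to 0.5% DMSO in human HepaRG cultures treated 48 h with test chemicals in duplicate, eight half-log concentrations from 100 uM.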

Read-out in experiment [5]: Cytochrome P450 3A7 (Homo sapiens) (UniProt P24462)
The experiment is described as follows: LTEA_HepaRG_CYP3A7: Life Technologies and Expression Analysis (LTEA) Assay for CYP3A7 using HepaRG (AID 2283492). The essentials:
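Differentiated HepaRG cells in serum-free induction medium exposed 48 h in duplicate to 8-point half-log series from 100 uM top in 0.5% DMSO. CYP3A7 mRNA by qRT-PCR, normalized to ACTB/GAPDH/POLR2A, bidirectional fit versus DMSO.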

Read-out in experiment [6]: CYP3A5 (gene 1577)
As to the kind of experiment: LTEA_HepaRG_CYP3A5: Life Technologies and Expression Analysis (LTEA) Assay for CYP3A5 using HepaRG (AID 2283493). The gist of the method: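 qRT-PCR read-out: CYP3A5 transcript in HepaRG lysates, housekeeping-normalized (ACTB/GAPDH/POLR2A), fitted bidirectionally against 0.5% DMSO baseline. Exposure 48 h, eight half-log concentrations up to 100 uM, duplicates.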

Read-out in experiment [7]: Fatty Acid-Binding Protein 1 (FABP1), FABP1 (gene 2168)
The experiment is described as follows: LTEA_HepaRG_FABP1: Life Technologies and Expression Analysis (LTEA) Assay for Fatty Acid-Binding Protein 1 (FABP1) using HepaRG (AID 2283494). The gist of the method:
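FABP1 expression by TaqMan qRT-PCR, normalised to three housekeeping genes, in HepaRG cells after 48 h chemical treatment. Eight-point half-log series topping at 100 uM in 0.5% DMSO, duplicates; gain or loss fitted relative to vehicle.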

Read-out in experiment [8]: Cytochrome P450 4A22 (Homo sapiens) (UniProt Q5TCH4)
The experiment is described as follows: LTEA_HepaRG_CYP4A22: Life Technologies and Expression Analysis (LTEA) Assay for Cytochrome P450 4A22 (CYP4A22) using HepaRG (AID 2283495). The gist of the method: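 Differentiated HepaRG cells in serum-free induction medium exposed 48 h in duplicate to eight half-log concentrations up to 100 uM in 0.5% DMSO. CYP4A22 mRNA quantified by TaqMan qRT-PCR, normalized to ACTB, GAPDH and POLR2A; bidirectional fit versus DMSO.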

Read-out in experiment [9]: Glutathione S-Transferase (GSTA2), GSTA2 (gene 2939)
As to the kind of experiment: LTEA_HepaRG_GSTA2: Life Technologies and Expression Analysis (LTEA) Assay for Glutathione S-Transferase (GSTA2) using HepaRG (AID 2283497). The essentials:
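GSTA2 transcript levels came from Fluidigm TaqMan qRT-PCR normalized to three housekeeping genes, fitted in both directions against DMSO. HepaRG cultures received chemicals for 48 h in serum-free induction medium (0.5% DMSO), 8 half-log concentrations up to 100 uM, duplicate.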

Read-out in experiment [10]: Glutamate-cysteine ligase catalytic (GCLC), GCLC (gene 2729)
As to the kind of experiment: LTEA_HepaRG_GCLC: Life Technologies and Expression Analysis (LTEA) Assay for Glutamate-cysteine ligase catalytic (GCLC) using HepaRG (AID 2283498). The gist of the method:
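Expression by TaqMan qRT-PCR, normalized to three housekeeping genes (ACTB, GAPDH, POLR2A), with up- or down-regulation fitted against DMSO. HepaRG cells dosed in duplicate for 48 h with 8 half-log concentrations up to 100 uM, vehicle 0.5% DMSO.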

Read-out in experiment [11]: growth arrest and DNA damage 45 (GADD45G), GADD45G (gene 10912)
The experiment is described as follows: LTEA_HepaRG_GADD45G: Life Technologies and Expression Analysis (LTEA) Assay for growth arrest and DNA damage 45 (GADD45G) using HepaRG (AID 2283499). The gist of the method: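 Differentiated human HepaRG cells, 48 h post-plating, exposed 48 h in serum-free induction medium to 8 half-log concentrations (top 100 uM, 0.5% DMSO) in duplicate. GADD45G mRNA measured by Fluidigm TaqMan qRT-PCR, normalized to ACTB, GAPDH, POLR2A; bidirectional fit versus DMSO.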

Read-out in experiment [12]: Glutathione S-transferase M3 (GSTM3), GSTM3 (gene 2947)
As to the kind of experiment: LTEA_HepaRG_GSTM3: Life Technologies and Expression Analysis (LTEA) Assay for Glutathione S-transferase M3 (GSTM3) using HepaRG (AID 2283501). The gist of the method:
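Differentiated human HepaRG cells were exposed in duplicate for 48 h in serum-free induction medium, 8 points from 100 uM top in half-log steps, 0.5% DMSO. GSTM3 mRNA was measured by TaqMan qRT-PCR, normalized to ACTB, GAPDH and POLR2A; bidirectional fit versus DMSO.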

Read-out in experiment [13]: Heat shock 70 kDa protein 1 (HSPA1A), gene 3303
As to the kind of experiment: LTEA_HepaRG_HSPA1A: Life Technologies and Expression Analysis (LTEA) Assay for Heat shock 70 kDa protein 1 (HSPA1A) using HepaRG (AID 2283502). The gist of the method:
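HepaRG, 48 h exposure, 8-pt half-log CRC from 100 uM in 0.5% DMSO, duplicates. Readout: TaqMan qRT-PCR of HSPA1A mRNA, housekeeping-normalized (ACTB/GAPDH/POLR2A). Bidirectional fit vs 0.5% DMSO baseline.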

Read-out in experiment [14]: Hypoxia-inducible factor 1-alpha (Homo sapiens) (UniProt Q16665)
The experiment is described as follows: LTEA_HepaRG_HIF1A: Life Technologies and Expression Analysis (LTEA) Assay for Hypoxia-inducible factor 1 (HIF1A) Trancription factor using HepaRG (AID 2283503). The gist of the method:
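Gain- or loss-of-signal HIF1A mRNA changes are fitted against a DMSO baseline. HepaRG cultures receive eight concentrations, highest 100 uM, for 48 h in serum-free induction medium with 0.5% DMSO.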

Read-out in experiment [15]: 3-Hydroxy-3-Methylglutaryl-CoA Synthase 2 (HMGCS2), HMGCS2 (gene 3158)
As to the kind of experiment: LTEA_HepaRG_HMGCS2: Life Technologies and Expression Analysis (LTEA) Assay for 3-Hydroxy-3-Methylglutaryl-CoA Synthase 2 (HMGCS2) using HepaRG (AID 2283504). The essentials: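 Human HepaRG cells in serum-free induction medium were exposed in duplicate for 48 h to 8-point half-log series from 100 uM top in 0.5% DMSO. HMGCS2 mRNA measured by TaqMan qRT-PCR, normalised to ACTB, GAPDH, POLR2A; bidirectional fit versus DMSO.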

Read-out in experiment [16]: HGF (gene 3082)
The experiment is described as follows: LTEA_HepaRG_HGF: Life Technologies and Expression Analysis (LTEA) Assay for Hepatocyte Growth Facto (HGF) using HepaRG (AID 2283505). The essentials: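 Differentiated HepaRG cells in serum-free induction medium exposed 48 h in duplicate, 8 half-log concentrations from 100 uM in 0.5% DMSO. HGF mRNA by qRT-PCR, normalised to ACTB, GAPDH, POLR2A; bidirectional fitting.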

Read-out in experiment [17]: Intercellular Adhesion Molecule 1 (ICAM1), ICAM1 (gene 3383)
As to the kind of experiment: LTEA_HepaRG_ICAM1: Life Technologies and Expression Analysis (LTEA) Assay for Intercellular Adhesion Molecule 1 (ICAM1) using HepaRG (AID 2283507). The essentials:
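Differentiated human HepaRG cells in serum-free induction medium exposed 48 h in duplicate to 8 half-log concentrations (top 100 uM, 0.5% DMSO). ICAM1 mRNA quantified by TaqMan qRT-PCR, normalized to ACTB, GAPDH and POLR2A; bidirectional fitting versus DMSO.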

Read-out in experiment [18]: Cytochrome P450 7A1 (Homo sapiens) (UniProt P22680)
The experiment is described as follows: LTEA_HepaRG_CYP7A1: Life Technologies and Expression Analysis (LTEA) Assay for Cytochrome P450 7A1 (CYP7A1) using HepaRG (AID 2283496). The gist of the method: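 Using 0.5% DMSO as vehicle and baseline, chemicals were tested in duplicate over an 8-point range from 100 uM on HepaRG cells for 48 h; qRT-PCR signals were normalised to ACTB, GAPDH and POLR2A.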

Read-out in experiment [19]: Glutamate-cysteine ligase regulatory (GCLM), GCLM (gene 2730)
The experiment is described as follows: LTEA_HepaRG_GCLM: Life Technologies and Expression Analysis (LTEA) Assay for Glutamate-cysteine ligase regulatory (GCLM) using HepaRG (AID 2283500). The gist of the method: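 HepaRG, 48 h dosing, 100 uM top, half-log x8, 0.5% DMSO vehicle. Readout: GCLM mRNA by TaqMan qRT-PCR, housekeeping-normalized (ACTB/GAPDH/POLR2A). Curves fit bidirectionally vs DMSO baseline.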

Read-out in experiment [20]: Insulin Like Growth Factor 1 (IGF1), IGF1 (gene 3479)
The experiment is described as follows: LTEA_HepaRG_IGF1: Life Technologies and Expression Analysis (LTEA) Assay for Insulin Like Growth Factor 1 (IGF1) using HepaRG (AID 2283506). The essentials: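 qRT-PCR readout of IGF1 mRNA, normalized to three housekeeping genes, after 48 h chemical exposure of HepaRG cells. Concentrations: 8-point half-log series, top 100 uM, 0.5% DMSO vehicle. Gain or loss fitted against DMSO baseline.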

Chain of Hypoxia-inducible factor 1-alpha (Homo sapiens) (Q16665 whole entry, looked up): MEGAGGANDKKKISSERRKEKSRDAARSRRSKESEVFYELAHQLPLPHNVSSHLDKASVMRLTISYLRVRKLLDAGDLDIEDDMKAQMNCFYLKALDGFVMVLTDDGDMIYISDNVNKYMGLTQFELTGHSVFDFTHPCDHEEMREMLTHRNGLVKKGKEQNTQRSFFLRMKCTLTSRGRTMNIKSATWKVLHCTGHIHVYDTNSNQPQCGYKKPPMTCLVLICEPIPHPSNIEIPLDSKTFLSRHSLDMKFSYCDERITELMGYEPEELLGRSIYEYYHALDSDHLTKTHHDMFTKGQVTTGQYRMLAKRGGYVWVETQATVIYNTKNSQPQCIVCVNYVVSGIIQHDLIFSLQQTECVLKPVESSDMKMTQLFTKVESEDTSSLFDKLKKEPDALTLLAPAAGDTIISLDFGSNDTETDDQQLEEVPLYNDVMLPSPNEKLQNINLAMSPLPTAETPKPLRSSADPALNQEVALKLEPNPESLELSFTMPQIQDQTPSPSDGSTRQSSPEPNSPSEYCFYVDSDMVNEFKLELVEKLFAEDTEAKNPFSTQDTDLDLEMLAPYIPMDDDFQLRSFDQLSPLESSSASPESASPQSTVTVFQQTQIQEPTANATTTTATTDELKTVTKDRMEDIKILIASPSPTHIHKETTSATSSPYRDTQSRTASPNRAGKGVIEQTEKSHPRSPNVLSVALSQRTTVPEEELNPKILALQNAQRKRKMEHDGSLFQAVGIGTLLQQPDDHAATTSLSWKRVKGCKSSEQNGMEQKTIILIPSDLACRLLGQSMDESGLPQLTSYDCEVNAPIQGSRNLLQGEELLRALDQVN
Chain of Cytochrome P450 3A7 (Homo sapiens) (P24462 whole entry, looked up): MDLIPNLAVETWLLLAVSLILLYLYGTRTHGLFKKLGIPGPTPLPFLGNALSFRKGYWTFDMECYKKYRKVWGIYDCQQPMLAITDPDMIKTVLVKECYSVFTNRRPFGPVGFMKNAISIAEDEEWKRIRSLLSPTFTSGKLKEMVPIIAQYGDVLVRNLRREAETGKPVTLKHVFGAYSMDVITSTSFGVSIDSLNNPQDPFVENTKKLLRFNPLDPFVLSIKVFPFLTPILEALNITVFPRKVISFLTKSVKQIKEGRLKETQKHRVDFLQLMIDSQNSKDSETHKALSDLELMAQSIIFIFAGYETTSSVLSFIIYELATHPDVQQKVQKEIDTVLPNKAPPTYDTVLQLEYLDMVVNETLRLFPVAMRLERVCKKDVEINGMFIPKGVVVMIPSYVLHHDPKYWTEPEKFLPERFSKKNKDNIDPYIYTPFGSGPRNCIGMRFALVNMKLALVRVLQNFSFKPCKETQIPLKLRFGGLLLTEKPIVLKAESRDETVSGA

For orientation: AC50 means the concentration giving half of the maximal activity seen. For `S=C1NCCN1`, the call in [1], in experiment [2], in experiment [3], in experiment [4], in [5] and in [6] was inactive. The molecule was called inactive in experiment [7], in [8], in experiment [9], in [10], in [11] and in experiment [12]. Moreover, the outcome in experiment [14], in experiment [15], in [16] and in experiment [17] was inactive. Besides, the AC50 in [13] was 0.277 µM (active).

On to `CCOP(=S)(OCC)Oc1ccc2c(C)c(Cl)c(=O)oc2c1`, for which the AC50 was 80.3 µM (active) in experiment [1]; 24.6 µM (active) in experiment [7]; 50 µM (active) in experiment [8]; 15.5 µM (active) in experiment [18]; 82 µM (active) in [9]; 50 µM (active) in [11]. Further, the AC50 is 51.8 µM (active) in experiment [15] and 33.8 µM (active) in [20]. The outcome in experiment [2], in experiment [3], in experiment [4], in experiment [5], in experiment [6] and in experiment [10] was inactive. Also, the call in experiment [19], in experiment [14], in [16] and in [17] was inactive.

With `CCOP(=O)(NC(C)C)Oc1ccc(SC)c(C)c1` (configuration not stated), the call in experiment [1], in experiment [2], in experiment [3], in experiment [4], in experiment [5] and in experiment [6] was inactive. The molecule was called inactive in experiment [9], in experiment [10], in experiment [11], in [19], in experiment [12] and in experiment [14]. For the same molecule, the molecule was called inactive in [16] and in experiment [17]. For the same molecule, the AC50 in experiment [7] was 23.8 µM (active); in [8] it was 19.5 µM (active); in experiment [15], 18.8 µM (active).
